Compound activity from PubChem BioAssay.
Tau fluor cs: counter-screen for tau fibril formation inhibitors; 280,000 compounds, 0.93% hits; Potency, µM (series often up to 57.7 µM), for inactives: top-dose activity change, negative = decrease; tau K18 P301L Alexa594 fluorescence, heparin fibrillization; note: potency is the fitted concentration of half-maximal effect; nearly all actives have a fitted effect of over 55% in size
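Human K18 P301L tau (15 uM unlabeled plus 0.24 uM Alexa 594-labeled, final) in 100 mM sodium acetate pH 7 was mixed with compound and 20 uM heparin and incubated 6 hr at 37 C.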
Sfp inh: Sfp phosphopantetheinyl transferase inhibition; Q9F4F7; Biochemical Sfp PPTase activity, qHTS; Potency, µM, for the others: largest response in the series, negative = inhibition, hits mostly inhibitors; 310,000 compounds, 3.5% hits; AID 1490;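 note: the enzyme is Sfp with the accession as filed and its product quenches rhodamine fluorescence; potency is the fitted concentration of half-maximal effect; 0% = enzyme reaction without inhibitor and -100% = no enzyme wells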
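Reaction rates are the 30-min fluorescence difference (ex 525, em 598 nm) in wells containing 15 nM Sfp, 5 uM rhodamine-CoA and 12.5 uM BHQ-2-YbbR at pH 7.6 with 10 mM MgCl2.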
Tau fibril FP: inhibitors of human tau fibril formation. K18 P301L tau heparin fibrillization, Alexa594 FP, 6 h. AID 1468. 280,000 compounds, 0.39% hits. Potency, µM (doses to about 57.7 µM), inactives show at the highest dose activity, negative = inhibition, actives largely listed as inhibitors; note: potency is the fitted concentration of half-maximal effect; nearly all actives have a fitted effect of over 55% in size
Target sequence (P10636 561-689 P618L limits assumed): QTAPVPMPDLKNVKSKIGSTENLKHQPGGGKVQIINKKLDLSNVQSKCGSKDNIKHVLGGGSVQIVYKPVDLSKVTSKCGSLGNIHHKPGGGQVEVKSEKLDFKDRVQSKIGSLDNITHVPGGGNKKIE
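Quantitative HTS format: compounds meet 15 uM recombinant K18 P301L tau and Alexa 594-tau tracer in 100 mM sodium acetate pH 7; 20 uM heparin triggers fibrillization at 37 C over 6 hr; FP gives the signal.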
Coupling enz: inhibits coupling enzyme system, counter-screen for aldolase hits. 290,000 compounds, 0.67% hits. AID 2472. activity change, negative = inhibition, % at 58.2 µM, hits read low. coupling enzyme system counterscreen, AmpLite Red fluorescence; in the data active = activity change below about -30%
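Fluorescence at 525 nm excitation and 598 nm emission measured inhibition of the coupled detection system without aldolase. Compounds (at 57.5 uM final) were preincubated 10 min at room temperature with coupling enzyme reagent before a 20 min substrate/AmpLite Red step.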
Tau ThT inhib: blocks human tau fibril formation measured by thioflavin T; P10636; recombinant tau K18 P301L (four-repeat tau fragment), heparin-induced fibrillization, ThT fluorescence; Potency, µM (titrated, usually from 57.4 µM), for the others: top-dose activity, negative = inhibition, actives largely listed as inhibitors; 270,000 compounds, 2.1% hits; AID 1460; note: potency is the fitted concentration of half-maximal effect; nearly all actives have a fitted effect of over 55% in size
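In this qHTS, human K18 P301L tau is incubated with compound and heparin for 6 hr at 37 C, and Thioflavin T fluorescence then reports fibril load.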
Numbers without * were called inactive; ? = inconclusive; . = no result shown; ! = not active in a repeat; [ ] = remark or other dose. Shown are actives, neighbours in structure and some others; about 5.2% of the full set was active somewhere. Unless noted, calls come from the whole dose curve; as a rule, active = well fitted curve in the direction sought with a large enough effect; inconclusive = small, poorly fitted or top-dose-only effect, or another doubt; inactive = no such curve, though single readings can be large; an effect the other way counts as inactive or inconclusive. Unless noted, % is set by controls: 0 for no effect and ±100 for the full control effect.

SMILES | Tau fluor cs | Sfp inh | Tau fibril FP | Coupling enz | Tau ThT inhib
CCc1cc2c(cc3c(=O)n(CC(=O)NC(C)C)nc(CC)n32)s1 | -4% | . | -3% | . | -6%
Oc1ccc(/C=N/N2CCN(C3c4ccccc4-c4ccccc43)CC2)c(O)c1 | 13µM*[quencher] | 24% | ? | 16 | -18%
COc1cccc(-c2cc(C(=O)NCc3ccccc3)[nH]n2)c1 | -19% | . | -12% | . | -2%
CCOC(=O)c1ccc(NC(=O)c2cc(=O)c3ccc(C)c(C)c3o2)cc1 | -21% | . | -15% | . | -7%
Cc1ccc(-c2noc(CNC(=O)c3ccc(Br)o3)n2)cc1 | ? | . | -19% | . | -16%
CC(C)CNS(=O)(=O)c1ccc(CCC(=O)NCc2ccco2)cc1 | -10% | 40µM* | ? | 1 | ?
COc1ccc(C2=NC(C)(C)N(CC(=O)Nc3cccc(C)c3)C2=O)cc1 | -14% | . | -4% | . | -2%
CN(NC1CC(=O)N(c2ccccc2)C1=O)c1ccccc1 (stereo not drawn) | -7% | 45µM* | -14% | 4 | ?
CCn1c(O)c(C=Nc2ccccc2)n(-c2ccccc2)c1=S | -21% | 79µM* | -2% | -7 | -8%
COc1ccc2c(c1)CC/C(=C\C=C\c1ccccc1)C2=O | -25% | 28µM* | -8% | -17 | 2.5µM*
O=C(NCc1ccccc1Br)C1CCCN(C(=O)N2CCOc3ccccc32)C1 (stereo not drawn) | ? | . | ? | . | 12%
CCOc1cc(C(=O)OCc2cc(=O)n3nc(C4CC4)sc3n2)cc(OCC)c1OCC | -9% | . | 6% | . | ?
Cc1cccc(NC(=O)C2SC(=Nc3c(C)cccc3C)C(C(=O)N3CCOCC3)=C2N)c1 (stereo not drawn) | ? | -13% | ? | -5 | 7.1µM*
Nc1ccc(C(=O)Nc2nc3ccccc3s2)cc1 | -29% | 18% | 2% | 1 | -8%
CC1CC(Nc2cccc(O)c2)=CC(=O)O1 (stereo not drawn) | -7% | 18% | -2% | 2 | -13%
CCOc1cccc2sc(N(Cc3cccnc3)C(=O)C3CCCCC3)nc12 | -15% | . | 7% | . | ?
OCCNCCOc1ccccc1-c1ccccc1 | -3% | 2% | 2% | 1 | 0%
Cc1cc(Br)ccc1NC(=O)c1sc2nc3n(c(=O)c2c1C)CCCC3 | -2% | . | -10% | . | -18%
COc1ccc(CNc2cc(-c3ccoc3)ncn2)c(OC)c1 | . | 45µM* | . | -2 | .
O=C(CCC(=O)OCC(=O)c1ccc(Cl)cc1)Nc1ccc(Oc2ccccc2)cc1 | -5% | . | -8% | . | -9%
CCCNC(=O)c1ccc(N2CCC3(CC2)CC(c2ccccc2)=NO3)c(NC(=O)c2ccccc2)c1 | . | 56µM* | . | 1 | .
O=C(CSC1=Nc2ccccc2C2=NC(CCC(=O)NC3CCCCC3)C(=O)N12)Nc1cccc(C(F)(F)F)c1 (stereo not drawn) | -18% | . | 2% | . | ?
Cc1cc(C(=O)NCc2ccccc2)c2c(C)nn(-c3cccc(F)c3)c2n1 | ? | . | ? | . | -3%
Cc1cc(C)c2nc(NNC(=O)c3cc(=O)c4ccccc4o3)sc2c1 | ? | 18µM* | -10% | -10 | 5µM*
COCCOC(=O)c1c(C)oc2c1cc(NS(=O)(=O)c1ccc(Cl)c(C)c1)c1ccccc12 | ? | . | 3% | . | -7%
SMILES | Tau fluor cs | Sfp inh | Tau fibril FP | Coupling enz | Tau ThT inhib
Nc1cc(N2CCCC2)c(Cl)cc1[N+](=O)[O-] | -26% | 8% | 0% | -9 | 16µM*
COc1cccc(Nc2cc(-c3ccccc3)nc(C)n2)c1 | 28µM*[quencher] | . | -9% | . | ?
CCCCC12CN3CC(C)(CN(C1)C3c1ccc(OCc3ccccc3)cc1)C2=O (stereo not drawn) | -9% | . | 5% | . | -11%
Brc1ccc(N=Nc2ccc3ccccc3n2)cc1 | -16% | ? | 2% | 3 | 1.1µM*
CCOc1ccc(CC(=O)OCN2C(=O)c3ccccc3C2=O)cc1 | -10% | 89µM* | 0% | . | -7%
CCOC(=O)c1c(NC(=O)c2ccoc2C)sc(C(=O)N(C)C)c1C | -6% | -9% | -11% | 0 | -1%
COC(=O)c1scc(-c2ccc(C)cc2)c1S(=O)(=O)Nc1ccc(NC(C)=O)cc1 | -13% | . | -11% | . | -1%
COc1cc(/C=N\Nc2ccc([N+](=O)[O-])cc2)ccc1OCC(=O)Nc1ccc(C)c(C)c1 | 7.1µM*[quencher] | -25% | 2% | 0 | 1.6µM*
Cc1ccc(NC2=C(N3CCCCC3)C(=O)c3ccccc3C2=O)cc1 | -25% | -13% | -5% | -45* | -15%
C=C(C)COc1ccc(-c2[nH]ncc2-c2ccc(OC)c(OC)c2)c(O)c1 | 25µM*[quencher] | 15% | 8% | -11 | -10%
CCOc1ccc(C(=O)Nc2ccc(-c3nc4cc(CC)ccc4o3)cc2)cc1 | -6% | . | 1% | . | -10%
CCCCCCCC/C=C\CCCCCCCCCCCC(=O)O | . | -14% | . | 12 | .
Nc1cc(S(=O)(=O)Nc2cc(Cl)ccc2Cl)ccc1N1CCOCC1 | -22% | 11µM* | ? | 7 | ?
COc1ccc(C(=O)/C(=C\c2ccco2)N2C=CC=CC2=C(C#N)C#N)cc1 | ? | 18µM* | ? | 0 | 13µM*
CCOC(=O)c1c(NC(=O)CSc2cn(CCNC(=O)c3ccc(OC)c(OC)c3)c3ccccc23)sc2c1CCC2 | ? | . | -9% | . | -15%
CCN(CC)S(=O)(=O)c1ccc(C(=O)NCCSc2c(-c3ccc(C)cc3)[nH]c3ccccc23)cc1 | 3.2µM*[quencher] | . | -1% | . | -4%
Cc1c(C=O)c(Cl)n(C)c(=O)c1C#N | -2% | ? | -8% | -46* | ?
O=C(Cc1csc2nc(-c3ccc(F)cc3)cn12)NCc1ccccc1 | -3% | . | -7% | . | 10%
N#CCCn1cc(/C=N/O)c(-c2ccc(F)cc2)n1 | -6% | 12% | -2% | 5 | -12%
O=C(NCCc1csc(-c2ccccc2)n1)c1ccc(Br)o1 | -6% | 12% | 1% | 7 | ?
COc1ccc(OC)c(C(=O)c2c(C)oc3cc([N+](=O)[O-])c(O)c([N+](=O)[O-])c23)c1 | -25% | 56µM* | -6% | -18 | 13µM*
C=CCc1cccc(/C=N/NC(=O)CNc2ccccc2OC)c1O | 16µM*[quencher] | 21% | ? | 0 | ?
Cc1cccc(N2C(=O)C(Cl)=C(N3CCOCC3)C2=O)c1 | ? | 3.5µM* | 25µM* | 5 | 16µM*
COc1ccc2c(=O)c3c(=O)n(Cc4ccco4)c(-c4ccco4)nc3oc2c1 | ? | ? | -3% | 0 | 28µM*
COc1cc(CNC(=O)c2ccc3nc(Cc4ccccc4)oc3c2)cc(OC)c1OC | -12% | . | 8% | . | -15%
O=C(NCCc1csc(-c2cccnc2)n1)c1ccc(Br)o1 | 3% | 20µM* | 2% | 4 | -6%
